In all, about 33,000 sequences were measured (“e-score”: median about -0.038, highest 2% from about 0.33 on). The full list was thinned out, with the highest values kept by preference.

Results on 173 sequences are retold here after publication PMC6212790, “How bacterial xenogeneic silencer rok distinguishes foreign from self DNA in its resident genome”.

This experiment deals with T1, GST-Rok-C97-191 (Bacillus subtilis subsp. subtilis str. …, UniProt O34857 97-191).
T1 sequence: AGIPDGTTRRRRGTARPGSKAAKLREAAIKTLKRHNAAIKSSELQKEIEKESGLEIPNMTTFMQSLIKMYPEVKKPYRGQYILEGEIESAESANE
The experiment in a line: protein binding microarray; Rok is a gene silencer of Bacillus subtilis; high values mean tight binding. The conditions noted are these: protein: recombinant; tags: GST (pTH5325, pDEST15-Magic modified); dsDNA, one strand shown. In short, it runs like this: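 Each has a 25-mer constant primer and a 35-mer variable part from a de Bruijn sequence of order 10, covering every non-palindromic 8-mer at least 32 times (palindromic 16). Preference for each 8-mer is given as a rank-based, unitless enrichment score (E-score). Its range runs from 0.5 (most favored) to −0.5 (most disfavored).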
As for AACCATAA, the binding signal was 0.0116 E-score.

For AGTACGAG, the binding signal is 0.125 E-score.

As for AGTCCTCC, the binding signal is -0.0852 E-score.

Turning to AATGTATG, the binding signal was 0.309 E-score.

Turning to AAATAGAC, the binding signal stood at 0.0478 E-score.

On to CCTAATCA, for which the binding signal stood at 0.011 E-score.

Take TGCTACCA: the binding signal is 0.099 E-score.

As to TACTTCTA, the binding signal came to 0.374 E-score.

Take AAGGTAGA: the binding signal stood at 0.246 E-score.

AAGTGCGG: the binding signal is 0.009 E-score.

As for TGGTCTAA, the binding signal came out at 0.0359 E-score.

For the sequence ATATCTAG, the binding signal was found to be 0.284 E-score.

Consider GATAGATC, for which the binding signal stood at 0.268 E-score.

For AGTCTTGC, the binding signal stood at 0.0754 E-score.

With ACCTACTC, the binding signal was determined as 0.0493 E-score.

For CGTAGGTA, the binding signal was determined as 0.336 E-score.

As to ACACGTGT, the binding signal is 0.00499 E-score.

On to CACGGAAG, for which the binding signal stood at 0.00148 E-score.

ATAGTAAA: the binding signal was 0.357 E-score.

Take CAATACCG: the binding signal was 0.121 E-score.

Turning to AACTGAGC, the binding signal stood at 0.0188 E-score.

Turning to AGCTTCTG, the binding signal worked out at -0.0648 E-score.

As to CACCTCGC, the binding signal was -0.148 E-score.

On to ATAGTGTG, for which the binding signal amounted to 0.0365 E-score.

Turning to CCCGCTCC, the binding signal was found to be -0.108 E-score.

In the case of CCATATTA, the binding signal is 0.121 E-score.

For the sequence CCCACTAG, the binding signal is 0.0169 E-score.

Take AACTGCCC: the binding signal is -0.0946 E-score.

Turning to AGATAGTG, the binding signal is 0.174 E-score.

On to GTAAATTA, for which the binding signal is 0.378 E-score.

For the sequence GACTAGCA, the binding signal worked out at 0.101 E-score.

With GCGATATA, the binding signal turned out to be 0.282 E-score.

On to AAGTAAAA, for which the binding signal stood at 0.335 E-score.

As for GGAAATTA, the binding signal is 0.28 E-score.

As to AACATCTA, the binding signal stood at 0.165 E-score.

Consider ACTAAACT, for which the binding signal was found to be 0.244 E-score.

Regarding CTATTTTA, the binding signal was 0.302 E-score.

Turning to ACTATTAC, the binding signal amounted to 0.4 E-score.

In the case of GATCTACA, the binding signal is 0.29 E-score.

AAGGGTGC: the binding signal was -0.165 E-score.

Consider ACTGGCAT, for which the binding signal was 0.00831 E-score.

Turning to ATTAGCAC, the binding signal is 0.0299 E-score.

With ACTAAAAT, the binding signal worked out at 0.397 E-score.

Turning to AATGATCA, the binding signal turned out to be 0.156 E-score.

With GAAGGCTA, the binding signal is -0.0559 E-score.

In the case of CTTAGTTA, the binding signal was 0.189 E-score.

With AGATTAGC, the binding signal worked out at 0.212 E-score.

On to AATAGTAC, for which the binding signal turned out to be 0.293 E-score.

In the case of TCAAGGAA, the binding signal was -0.0876 E-score.

Take CGACTACC: the binding signal was 0.000144 E-score.

Turning to AGAACTAT, the binding signal amounted to 0.268 E-score.

Consider CTGACATC, for which the binding signal was -0.162 E-score.

On to GACAACAA, for which the binding signal was determined as -0.114 E-score.

On to CATGCTCC, for which the binding signal was found to be -0.102 E-score.

For the sequence AATTTGTA, the binding signal was found to be 0.346 E-score.

Turning to GGTCGACA, the binding signal was determined as -0.101 E-score.

Consider GATTCTAC, for which the binding signal came to 0.406 E-score.

In the case of CACATGCA, the binding signal was 0.206 E-score.

As to GAAATTGC, the binding signal was 0.239 E-score.

On to CCTAGTAC, for which the binding signal is 0.0475 E-score.

As for GTCTACTA, the binding signal was 0.29 E-score.

Consider ATGCCCGA, for which the binding signal turned out to be -0.167 E-score.

Turning to GTAGATAA, the binding signal amounted to 0.397 E-score.

As to AGCTAGAA, the binding signal was determined as 0.322 E-score.

For TGGCTGAA, the binding signal is 0.00639 E-score.

For the sequence AGTTAGAT, the binding signal turned out to be 0.196 E-score.

As for AGGAGAAA, the binding signal was found to be 0.073 E-score.

On to ATAGAATC, for which the binding signal is 0.274 E-score.

CAGAACTA: the binding signal was determined as 0.309 E-score.

Turning to ATTATTTA, the binding signal was 0.37 E-score.

Turning to GTACTTAA, the binding signal was found to be 0.314 E-score.

In the case of CAAGCTAG, the binding signal was 0.137 E-score.

Regarding ACACCTGC, the binding signal is -0.197 E-score.

In the case of GTAATAGA, the binding signal was 0.284 E-score.

In the case of GAGTAGTA, the binding signal is 0.305 E-score.

For the sequence AATAGATT, the binding signal came out at 0.352 E-score.

For GAGGGAAC, the binding signal came out at -0.0649 E-score.

Consider CAAACTTA, for which the binding signal came out at 0.101 E-score.

For GGAGTAAA, the binding signal worked out at 0.000261 E-score.

Turning to GTCTGACA, the binding signal was found to be -0.163 E-score.

AAGTAGAG: the binding signal came to 0.0923 E-score.

In the case of AGCCCGCT, the binding signal is -0.168 E-score.

Consider CGATAGTC, for which the binding signal came to -0.0434 E-score.

For GCAGTATA, the binding signal is 0.224 E-score.

On to ATAATATA, for which the binding signal came to 0.435 E-score.

Regarding ACATCATG, the binding signal came to -0.155 E-score.

Turning to GAGTAAAA, the binding signal is 0.269 E-score.

As to ACAACCAC, the binding signal was -0.126 E-score.

Turning to GTACTAAC, the binding signal is 0.145 E-score.

On to AAATGGTT, for which the binding signal is 0.177 E-score.

In the case of AAAAGTAG, the binding signal is 0.344 E-score.

Turning to CAAATTAG, the binding signal is 0.044 E-score.

Regarding ATATATGA, the binding signal worked out at 0.329 E-score.

For the sequence CGTCTGAA, the binding signal was determined as -0.0845 E-score.

Regarding CCTTATAA, the binding signal was 0.0808 E-score.

As for AGAAGCTC, the binding signal was -0.0476 E-score.

Turning to TAGTAACA, the binding signal amounted to 0.345 E-score.

Regarding AATATTAC, the binding signal was 0.284 E-score.

In the case of GCATCAAC, the binding signal came out at 0.0173 E-score.

On to TAATTACA, for which the binding signal came out at 0.396 E-score.

For the sequence GCAAATAA, the binding signal was 0.158 E-score.

As for ACTAGTAC, the binding signal was determined as 0.393 E-score.

In the case of AACCAAAA, the binding signal turned out to be 0.0375 E-score.

In the case of CACTATCA, the binding signal came out at 0.175 E-score.

For AATATGTG, the binding signal is 0.199 E-score.

Take AGAGTAGC: the binding signal is 0.0737 E-score.

In the case of CAAAATCG, the binding signal stood at 0.0988 E-score.

In the case of AAATGTAT, the binding signal was 0.27 E-score.

Turning to ATATAATC, the binding signal is 0.201 E-score.

In the case of ATAGTTAA, the binding signal was 0.327 E-score.

On to AATTACAA, for which the binding signal was found to be 0.251 E-score.

As for CCTTTCTA, the binding signal was 0.108 E-score.

Take GAAGTACA: the binding signal was 0.237 E-score.

Turning to CACAGTAG, the binding signal turned out to be 0.0897 E-score.

ATCTAGTC: the binding signal worked out at 0.287 E-score.

ATGGTAGC: the binding signal turned out to be 0.35 E-score.

As to AATATTCT, the binding signal was 0.347 E-score.

Consider CAGCTCGG, for which the binding signal came to -0.0345 E-score.

In the case of ATCTAGTG, the binding signal came out at 0.364 E-score.

As to AACTAGAA, the binding signal is 0.363 E-score.

As to ATACAAAC, the binding signal turned out to be 0.371 E-score.

As for TACCTATA, the binding signal was 0.375 E-score.

In the case of ATTAATTC, the binding signal amounted to 0.147 E-score.

For the sequence CGCAGAAG, the binding signal was determined as -0.171 E-score.

In the case of ACGACTTA, the binding signal was found to be 0.051 E-score.

Regarding AATTCTAC, the binding signal is 0.421 E-score.

For AGTACTAC, the binding signal came out at 0.35 E-score.

For GAACGTTA, the binding signal is 0.178 E-score.

Consider GAGCTCGA, for which the binding signal stood at 0.0407 E-score.

Consider AGGTTAGG, for which the binding signal was -0.139 E-score.

TAGTATAA: the binding signal is 0.413 E-score.

With CGTAGTTC, the binding signal was determined as 0.213 E-score.

As to ATGGTATC, the binding signal was 0.0289 E-score.

Regarding GGCAAGTA, the binding signal was determined as 0.0714 E-score.

For the sequence CGTAAAAA, the binding signal turned out to be -0.0178 E-score.

As to ATAAATAG, the binding signal is 0.252 E-score.

On to AACTGGAC, for which the binding signal turned out to be -0.0284 E-score.

In the case of CAGACTAA, the binding signal amounted to -0.0795 E-score.

As for GGGGCTAA, the binding signal was -0.0896 E-score.

For AGCGTTCC, the binding signal is -0.026 E-score.

With ACTACTTA, the binding signal stood at 0.415 E-score.

Consider AAATTTAC, for which the binding signal stood at 0.38 E-score.

With ATTTTCTA, the binding signal was found to be 0.379 E-score.

In the case of CATTATAC, the binding signal came to 0.177 E-score.

Turning to AACTAAGA, the binding signal worked out at 0.223 E-score.

Turning to CGATCTAG, the binding signal was 0.26 E-score.

On to GCTATTAC, for which the binding signal stood at 0.285 E-score.

Turning to CTAGTTGC, the binding signal was 0.23 E-score.

For AATGTATA, the binding signal was found to be 0.35 E-score.

As to AGTAAATC, the binding signal came out at 0.215 E-score.

Take CATATGGA: the binding signal came to 0.0214 E-score.

For CCCTACTA, the binding signal is 0.124 E-score.

Consider GATTCTGC, for which the binding signal is 0.0425 E-score.

With ACCATTGG, the binding signal was -0.182 E-score.

For the sequence CTACCTAC, the binding signal was 0.376 E-score.

In the case of GCTGGTTA, the binding signal is 0.0982 E-score.

For GCTTCACA, the binding signal was -0.0519 E-score.

GCTAACCA: the binding signal was determined as -0.102 E-score.

As for ATGTACTA, the binding signal stood at 0.376 E-score.

With CGTATTTA, the binding signal came to 0.318 E-score.

In the case of AATATACC, the binding signal came out at 0.353 E-score.

On to ATACAAAA, for which the binding signal was 0.276 E-score.

For CACCTAAA, the binding signal was 0.0109 E-score.

Turning to CATCATAG, the binding signal is 0.00873 E-score.

AGTATCTA: the binding signal was determined as 0.351 E-score.

For the sequence CACAATGA, the binding signal was 0.00707 E-score.

Consider AACTAGCT, for which the binding signal was 0.342 E-score.

Turning to CAAGTAGA, the binding signal turned out to be 0.303 E-score.

GCAAACTA: the binding signal stood at 0.385 E-score.

Consider ATTGATAG, for which the binding signal came out at 0.348 E-score.

Consider CAACCCTG, for which the binding signal was found to be -0.104 E-score.

Consider CTAATTCC, for which the binding signal was 0.159 E-score.

GTAGTACA: the binding signal was 0.272 E-score.
